Most compounds without a hit are left out; they make up all but 2.6% or so of the library.
Granule exo inh – blocks lytic granule exocytosis | TALL-104 LAMP-1 surface exposure, flow cytometry; cells stimulated with thapsigargin and PMA | AID 651702 | inhibition, % at 10 µM | hit rate 0.66% among 360,000;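 active means inhibition above about 55%, limit read from the data; inconclusive means no clear call, values can overlap the other calls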
ABHD5 PLIN5 PPI – ABHD5-PLIN5 protein interaction inhibition; Split G. princeps luciferase complementation, luminescence, 4 h; Q00G26+Q8WTS1; inhibition, % at 4 µM; hit rate 0.78% among 360,000;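 active means inhibition above the mean inhibition across every tested compound plus 3 SD, cut at about 22% in these data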
Rce1 inhib – blocks yeast Ras-converting enzyme; Q03530; yeast membranes, quenched prenylated peptide cleavage fluorescence; calls only; hit rate 0.27% among 290,000;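 active means fall in fluorescence gain of 50% or more versus controls, with final raw signal at or below 3038400; inconclusive means same 50% fall but final raw signal above 3038400; inactive means fall in fluorescence gain under 50%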
Platelet DG rel – modulates dense granule release in human platelets; hit rate 0.22% among 300,000; inhibition, %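 (compounds screened at 7.5 µM in platelet-rich plasma)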; human platelet-rich plasma, SFLLRN dense granule ATP release, luminescence; AID 1663;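 active means mean replicate score, as percent of positive control, at or above 50; inconclusive means mean below 50 but at least one replicate at or above 50; inactive means mean and every replicate below 50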
PfM18AAP inh – blocks P. falciparum M18 aspartyl aminopeptidase. recombinant PfM18AAP, H-Glu-NHMec fluorogenic cleavage. inhibition, % at 7.35 µM. hit rate 1.2% among 290,000;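 active means inhibition above the campaign mean inhibition over all tested compounds plus 3 SD, cut at about 28% in these data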
ABHD5 PLIN5 conf – ABHD5-PLIN5 interaction inhibition, confirmed; shares compounds with ABHD5 PLIN5 PPI; biochemical ABHD5-PLIN5 interaction, luminescence; inhibition, % at 4 µM; hit rate 67% among 2,200; AID 651612; in the data active means inhibition above about 23%
HNF4 split-luc – counter-screen for ABHD5-PLIN5 inhibitors: HNF4 split-luciferase | shares compounds with ABHD5 PLIN5 PPI | HNF4 dimerization, luminescence, biochemical | inhibition, % at 4 µM | hit rate 77% among 2,200 | AID 651674;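 active means mean inhibition across replicate wells exceeding the computed hit threshold, cut at about 13% in these data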;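 further: light from luciferase halves that rejoin when HNF4 fusion proteins dimerize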
Hits are given with their value; 0 = inactive; ? = inconclusive; - = no result given.

SMILES	Granule exo inh	ABHD5 PLIN5 PPI	Rce1 inhib	Platelet DG rel	PfM18AAP inh	ABHD5 PLIN5 conf	HNF4 split-luc
CCOC(=O)C1(CCOc2ccccc2)CCN(Cc2ccc(OCCO)cc2)CC1	0	0	0	0	0	-	-
O=C(/C=C/c1ccc2c(c1)OCCCO2)c1ccccc1O	0	27	0	0	0	78	53
CCOC(=O)C1=C(C)N=c2s/c(=C3\C(=O)Nc4ccccc43)c(=O)n2C1c1ccc2c(c1)OCO2 (stereo not given)	0	27	0	0	0	0	0
CC(C)N(C(C)C)S(=O)(=O)c1ccc(N2CCc3ccccc3C2)nc1	0	39	0	0	0	30	26
CCN(CC)S(=O)(=O)c1ccc(N2CCc3ccccc3C2)nc1	0	44	-	0	0	61	72
O=[N+]([O-])c1cccc(N=NNc2cccc([N+](=O)[O-])c2)c1	0	0	-	-	-	-	-
O=c1ccccn1Cc1c(Cl)cccc1Cl	0	0	0	0	0	-	-
CCC(C)Oc1ccc(/C=C/c2[nH]c(=O)[nH]c(=O)c2[N+](=O)[O-])cc1OC (stereo not given)	0	35	0	0	0	77	72
O=c1[nH]c(C2CCN(S(=O)(=O)c3ccc(S(=O)(=O)NC4CC4)cc3)CC2)nc2c1nnn2Cc1ccc(F)cc1	0	28	0	0	0	48	0
CSc1ccc(CN(C)CC(=O)Nc2ccc(NC(C)=O)cc2)cc1	0	102	0	0	0	0	0
O=C1/C(=C/c2c[nH]c3ccccc23)CCC/C1=C\c1c[nH]c2ccccc12	0	30	0	0	0	29	58
CCCNC(=O)Nc1ccc2c(c1)N(C)C(=O)c1ccccc1S2	0	33	0	0	0	54	0
C=C1CCN(C(C(=O)OC)C(C)C)S(=O)(=O)c2ccc(F)cc21 (stereo not given)	0	0	0	0	-	-	-
CCc1ccc(/C(C)=N\Nc2ccc([N+](=O)[O-])cc2)cc1	0	0	-	0	0	-	-
CCSc1nc(N)c(C#N)c(-c2ccccc2Cl)c1C#N	0	0	0	0	0	-	-
COc1ccc(S(=O)(=O)N2CCCCCC2)cc1NC(C)C(=O)Nc1ccc(NC(C)=O)cc1 (stereo not given)	0	47	-	-	-	0	0
COc1ccc(-c2cc3nc(NCCNC(C)=O)n(C)c(=O)c3s2)c(C)c1	0	0	-	-	-	-	-
COc1cc(NC(=O)CCS(=O)(=O)c2ccc3nc(C)sc3c2)cc(OC)c1OC	0	0	0	0	0	-	-
COc1ccc(CCNCC(O)COc2cccc(Br)c2)cc1OC (stereo not given)	0	0	0	0	0	-	-
O=c1[nH]c(C2CCN(S(=O)(=O)c3ccc(F)cc3)CC2)nc2c1nnn2Cc1ccc2c(c1)OCCO2	0	29	0	0	0	35	0
C=C1C(=O)C2=CC1CCC(=O)C1(C)CCC(OC(C)=O)C(C)(C)C1CC2O (stereo not given)	0	44	-	-	-	58	92
Cc1ccc(O)c(C(=O)/C=C/c2ccc3c(c2)OCCCO3)c1	0	32	0	0	0	66	45
CCOC(=O)c1c(CSC(=N)N)n(-c2ccc(C)cc2)c2cc(Br)c(OC(C)=O)cc12	0	31	0	0	0	33	30
CCOC1=CC2=C(C(=O)C(Cl)=CC2=O)[C@@H]2CN(S(=O)(=O)c3ccc(C)cc3)[C@@H](c3ccccc3)[C@H]12	98	53	-	-	-	103	58
COCc1c(C(=O)NCc2ccccc2CN2CCCC2)oc2ccccc12	0	0	-	-	-	-	-
SMILES	Granule exo inh	ABHD5 PLIN5 PPI	Rce1 inhib	Platelet DG rel	PfM18AAP inh	ABHD5 PLIN5 conf	HNF4 split-luc
O=c1c(O[C@@H]2O[C@H](CO)[C@@H](O)[C@H](O)[C@H]2O)c(-c2ccc(O)cc2)oc2cc(O)cc(O)c12	0	0	-	-	-	-	-
Cc1ccc(NC(=O)Cn2nnc(C(=O)NCc3cccs3)c2N)c(C)c1	0	0	0	0	0	-	-
CCCCNC(=O)Nc1ccc2c(c1)N(C)C(=O)c1ccccc1S2	0	50	0	0	0	68	0
Cn1c(=O)c(=O)n(C)c2cc([N+](=O)[O-])c([N+](=O)[O-])cc21	0	100	0	0	0	0	0
COc1cc2[nH]c(=S)nc(NC3CCCCCC3)c2cc1OC	0	0	0	0	0	-	-
O=C(NNS(=O)(=O)c1ccc(F)cc1F)c1csc(-c2cccnc2)n1	0	0	0	0	0	-	-
